Values without a mark were called inactive. Calls of active or inactive are those of the source. No rule for the calls is given here.
Assay: displacers of FITC-Puma-BH3 from Bcl-B – biochemical, fluorescence polarization, Puma-BH3 peptide, counter-screen for TR3-derived Bcl-B inhibitor project, dose response (AID 1245)
Settings: Bcl-B/FITC-Puma-BH3 fluorescence polarization binding

SMILES	EC50
Cc1cc(C)nc(/N=C(/N)Nc2cccc(N)c2)n1	> 25 µM
Cc1ccc(C)n1-c1ccc(Br)cc1C(=O)O	1 µM (active)
